In PubChem BioAssay (Tox21):
Active and inactive are the calls of the source. The call rests on the fitted dose curve.

These compounds were tested against Muscarinic acetylcholine receptor M1 (Homo sapiens) (UniProt P11229) (assay: Cholinergic receptor muscarinic 1 (CHRM1) small molecule agonists, cell-based qHTS assay (AID 1963589; further: nearly all actives have a fitted effect of over 35% in size)). Conditions: CHRM1-CHO cells, agonist mode, calcium flux fluorescence; series mostly up to 76.8 µM; activation: at the top concentration.
From the text: National Center for Advancing Translational Sciences [NCATS]
Division of Preclinical Innovation [DPI]
U.S. Environmental Protection Agency [EPA]
National Institutes of Environmental Health Sciences [NIEHS]
National Toxicology Program [NTP]
U.S. Food and Drug Administration [FDA]
The CHRM1 is a muscarinic receptor. This receptor plays a crucial role in learning and memory processes and has long been identified as a promising therapeutic target for the improvement of cognitive decline in Alzheimer's disease (AD). The CHRM1-CHO cell line stably expressing human muscarinic acetylcholine receptor M1 (CHRM1) can be used for screening agonists and antagonists of interactions between CHRM1 and its ligands. The CHRM1-CHO Calcium Flux Assay is a homogeneous fluorescence-based assay for detecting the intracellular calcium level using FDSS kinetic plate reader system.
CHRM1-CHO cells were dispensed at 1000 cells/3uL/well in 1536-well black-clear bottom plates using a Multidrop Dispenser. After the assay plates were incubated at a 37 C/5% CO2 incubator for 18 h, 3 uL of Dye Loading Buffer was transferred to the assay plate by a Flying Reagent Dispenser. The assay plates were incubated at 37 C for 1h. For agonist mode, 23 nL of compounds dissolved in DMSO, positive controls or DMSO only was transferred to the assay plate by a pin tool. […] Each test compound was measured at 15 concentrations in three independent runs.
On the % scale 0 is the no-effect control and ±100 the full control effect; potency means the concentration at half of the fitted maximal effect.

Muscarinic acetylcholine receptor M1 (Homo sapiens), sequence (P11229 whole entry, looked up): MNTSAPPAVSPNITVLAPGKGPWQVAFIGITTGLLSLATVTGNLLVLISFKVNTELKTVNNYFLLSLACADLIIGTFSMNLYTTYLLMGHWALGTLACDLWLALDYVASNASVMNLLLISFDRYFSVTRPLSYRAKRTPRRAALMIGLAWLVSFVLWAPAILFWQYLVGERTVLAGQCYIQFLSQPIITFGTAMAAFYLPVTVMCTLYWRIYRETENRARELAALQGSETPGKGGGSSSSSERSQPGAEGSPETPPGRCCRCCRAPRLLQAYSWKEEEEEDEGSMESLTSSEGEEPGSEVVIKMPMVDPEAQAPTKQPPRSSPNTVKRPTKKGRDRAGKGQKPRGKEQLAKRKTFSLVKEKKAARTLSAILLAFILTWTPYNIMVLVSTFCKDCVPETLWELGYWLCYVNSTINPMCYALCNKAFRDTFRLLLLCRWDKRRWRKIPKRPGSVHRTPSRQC

Row | Structure (SMILES) | activation | Potency
1 | COC12CC[C@@]3(C[C@@H]1C(C)(O)C(C)(C)C)[C@H]1Cc4ccc(O)c5c4[C@@]3(CCN1CC1CC1)[C@H]2O5 (stereo not given in full) | 17.9% (inactive) | 
2 | CC(C)CBr | -0.875% (inactive) | 
3 | OCCBr | 9.96% (inactive) | 
4 | O=[N+]([O-])c1cccc2cccc([N+](=O)[O-])c12 | -0.0349% (inactive) | 
5 | C[C@]12CC[C@H]3[C@@H](CCC4=CC(=O)CC[C@@H]43)[C@@H]1CC[C@@H]2OC(=O)CCc1ccco1 | 0.648% [at 35.3 µM] (inactive) | 
6 | CC1(C)CN=C(NN=C(/C=C/c2ccc(C(F)(F)F)cc2)/C=C/c2ccc(C(F)(F)F)cc2)NC1 | -0.964% (inactive) | 
7 | Oc1cc(Cl)cc(Cl)c1 | 0.306% (inactive) | 
8 | COC(=O)N(OC)c1ccccc1COc1ccn(-c2ccc(Cl)cc2)n1 | -0.572% (inactive) | 
9 | CC(C)CCCCCCCOP(=O)(Oc1ccccc1)Oc1ccccc1 | 0.0065% (inactive) | 
10 | Cc1cc(C(C)(C)c2ccc(O)c(C)c2)ccc1O | 2.36% (inactive) | 
11 | O=C(NC(=O)c1c(F)cccc1F)Nc1cc(Cl)c(OC(F)(F)C(F)F)c(Cl)c1 | -0.781% (inactive) | 
12 | CCO/N=C(\CC)C1=C(O)CC(c2c(C)cc(C)cc2C)CC1=O (stereo not given) | 3.86% (inactive) | 
13 | O=[N+]([O-])C(Br)(CO)CO | 4.69% (inactive) | 
14 | C=CC(C)(CCC=C(C)C)OC(=O)c1ccccc1N (stereo not given) | -0.19% (inactive) | 
15 | CC1=C(C(=O)O)N2C(=O)[C@@H](N)[C@H]2SC1 | 0% [at 15.8 µM] (inactive) | 
16 | CCC1(CC)C(=O)N=C(O)NC1=O | -0.0039% (inactive) | 
17 | O=[N+]([O-])c1cc(C(F)(F)F)c(Cl)c([N+](=O)[O-])c1Cl | 1.21% (inactive) | 
18 | CCCCN(N=O)C(=N)N[N+](=O)[O-] | -0.133% (inactive) | 
19 | CC(C)(C)OO | 0.458% (inactive) | 
20 | Oc1cccc(Cl)c1 | 0.233% (inactive) | 

Row | Structure (SMILES) | activation | Potency
21 | O=C1NCN(c2ccccc2)C12CCN(CC1COc3ccccc3O1)CC2 (stereo not given) | 18.6% [at 35.3 µM] (inactive) | 
22 | CCC1CCC(=O)O1 (stereo not given) | 0.317% (inactive) | 
23 | CN/C(=N\[N+](=O)[O-])NCC1CCOC1 (stereo not given) | -0.164% (inactive) | 
24 | CC1(C)[C@H](C=C(Cl)Cl)[C@@H]1C(=O)O[C@@H](C#N)c1cccc(Oc2ccccc2)c1 | 0.0551% (inactive) | 
25 | C=CCc1ccc(OC(=O)Cc2ccccc2)c(OC)c1 | 0.483% (inactive) | 
26 | O=c1[nH]c(Cl)c(Cl)cc1Cl | 0.866% (inactive) | 
27 | CC(=O)[O-].CC(=O)[O-].O.O.[Cd+2] | 8.01% (inactive) | 
28 | CCOc1cccc(C2(N3CCN(c4ccccc4)CC3)CCC(C)CC2)c1 (stereo not given) | 0.0653% (inactive) | 
29 | C=CC(=O)OC | -0.0993% (inactive) | 
30 | CC(=O)C(Cl)(Cl)Cl | 9.1% (inactive) | 
31 | Clc1cccc(N2CCNCC2)c1 | 2.01% [at 35.3 µM] (inactive) | 
32 | ClSC(Cl)(Cl)Cl | 3.82% (inactive) | 
33 | CC(C)(C)c1ccc(O)cc1 |  | inactive
34 | C[As+](C)(C)CC(=O)[O-] | 0.469% (inactive) | 
35 | Cc1cc(C)c(C(=O)P(=O)(C(=O)c2c(C)cc(C)cc2C)c2ccccc2)c(C)c1 | 0.628% (inactive) | 
36 | CCCCCCCCCCCCCCC(Br)C(=O)O (stereo not given) | -0.669% (inactive) | 
37 | CN(C)c1ccc(N)cc1 | -0.415% (inactive) | 
38 | CC(C)[C@H](C(=O)OC(C#N)c1cccc(Oc2ccccc2)c1)c1ccc(OC(F)F)cc1 (stereo not given in full) | 1.52% (inactive) | 
39 | O=[N+]([O-])c1c(Cl)c(Cl)cc(Cl)c1Cl |  | 3.47 µM (active)
40 | O=[N+]([O-])c1ccc(CCl)cc1 | -0.151% (inactive) | 
